Assay outcomes (PubChem)
PHOSPHO1 inh – PHOSPHO1 (human) inhibition; Q8TCT1; recombinant PHOSPHO1, absorbance phosphatase assay; inhibition, % at 13.3 µM; 290,000 tested, 1.1% active; AID 1565; in the data active = inhibition above about 60%
HNF4A DNA FP – change in binding of human HNF4 alpha to DNA; HNF4a-FITC DNA binding, fluorescence polarization, 1 h; AID 1224865; 360,000 tested, 0.3% active; P41235; activity change, % at 10 µM; in the data active = activity change above about 30%, passing the limit was not always enough
CendR NRP1 mod – alters CendR peptide binding to human NRP-1 | O14786 | FAM-RPARPAR peptide binding to NRP-1, fluorescence polarization | inhibition, % at 25 µM | 360,000 tested, 0.85% active;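 active = inhibition or corrected inhibition above about 18%, plus a signal ratio from 0.5 to 1.5, limit read from the data, passing the limit was not always enough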
Rpn11 inh – inhibitors of human proteasome Rpn11; O00487; human 26S proteasome, Ub4-pepOG fluorescence polarization; 20S core pre-blocked with epoxomicin; inhibition, % at 20 µM; 360,000 tested, 0.59% active; AID 588493;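 active = inhibition at 20 µM, scaled to each plate's controls, above about 33%, limit read from the data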
TPT1 inhibitor – inhibitors of Candida albicans tRNA 2'-phosphotransferase TPT1 | recombinant caTPT1, FP RNA substrate dephosphorylation | inhibition, % at 5 µM | 300,000 tested, 0.81% active;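 active = inhibition above the mean of all tested compounds plus 3 SD, set per screening campaign, cut at about 24% in these data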;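 also: plate controls were DMSO alone for no effect and ferristatin control at 100 nM for full effect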
Fh CTSL1 inh – blocks F. hepatica cathepsin L1 in PFM18AAP counter-screen | recombinant F. hepatica cathepsin L1, Z-Leu-Arg-MCA fluorescence | inhibition, % at 5.96 µM | 300,000 tested, 0.49% active;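 active = inhibition above the mean of all tested compounds plus 3 SD, set per screening campaign, cut at about 17% in these data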;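 also: 0% = plate median of test compound wells and 100% = 1 µM Z-Phe-Ala-diazomethylketone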
Rpn11 inh conf – Rpn11 inhibition confirmation, single concentration. shares compounds with Rpn11 inh. purified human 26S proteasome, Ub4-pepOG fluorescence polarization; proteasome pretreated with epoxomicin. inhibition, % at 20 µM. 1,900 tested, 29% active. AID 602318
MMP-2 counter – counter-screen for RPN11 inhibitors: inhibition of human MMP-2; shares compounds with Rpn11 inh; recombinant MMP-2, FRET peptide cleavage fluorescence; inhibition, % at 20 µM; 1,900 tested, 4% active; AID 602330;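 also: human MMP-2 activated beforehand with APMA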
Thrombin FP – thrombin (bovine) inhibition counter-screen. inhibition, % at 20 µM. 1,900 tested, 13% active. shares compounds with Rpn11 inh. AID 602333. bovine thrombin cleavage of Ub4-pepOG, fluorescence polarization;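 active = mean inhibition at least 40% at 20 µM, or signal 3 deviations below plate average, so some actives read negative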;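 also: plate controls were thrombin with DMSO for no effect and buffer wells lacking thrombin for full effect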
Target sequence (P00735 whole entry, looked up): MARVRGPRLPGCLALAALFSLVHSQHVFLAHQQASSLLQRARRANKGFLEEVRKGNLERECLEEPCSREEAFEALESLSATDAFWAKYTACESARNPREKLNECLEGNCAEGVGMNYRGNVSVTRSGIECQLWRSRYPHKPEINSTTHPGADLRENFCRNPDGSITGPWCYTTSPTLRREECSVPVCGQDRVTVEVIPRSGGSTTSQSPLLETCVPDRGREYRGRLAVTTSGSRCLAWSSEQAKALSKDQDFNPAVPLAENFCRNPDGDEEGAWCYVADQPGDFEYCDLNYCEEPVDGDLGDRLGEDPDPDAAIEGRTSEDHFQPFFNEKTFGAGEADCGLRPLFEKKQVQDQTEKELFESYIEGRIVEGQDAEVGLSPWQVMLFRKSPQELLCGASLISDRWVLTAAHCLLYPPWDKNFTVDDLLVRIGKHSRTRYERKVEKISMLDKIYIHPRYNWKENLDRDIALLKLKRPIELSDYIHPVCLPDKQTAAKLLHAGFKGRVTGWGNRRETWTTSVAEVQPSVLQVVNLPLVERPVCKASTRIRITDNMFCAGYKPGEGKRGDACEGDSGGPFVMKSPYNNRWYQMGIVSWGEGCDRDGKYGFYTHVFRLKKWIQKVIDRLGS
Starred values were filed as active, the others as inactive; · = not tested or not shown; + = active, no number. Compounds with a hit are over-represented: about 3.3% of the library has one in this group of screens. Rule as the data show it, unless noted: active = inhibition above about 40%; inactive = the rest.

SMILES	PHOSPHO1 inh	HNF4A DNA FP	CendR NRP1 mod	Rpn11 inh	TPT1 inhibitor	Fh CTSL1 inh	Rpn11 inh conf	MMP-2 counter	Thrombin FP
O=C(N/N=C/c1ccccn1)c1cc(-c2ccc3ccccc3c2)n[nH]1	6	0	-14	137*	0	0	85*	-7	58*
NS(=O)(=O)c1ccc(CCNC(=O)Cc2ccc(Cl)cc2)cc1	10	-3	-5	5	2	-2	·	·	·
COc1cccc(CN(C)C(=O)c2cc(COc3c(F)cccc3F)on2)c1	23	0	1	-4	-2	7	·	·	·
COc1cccc(-c2csc3nnc(SCC(=O)c4ccc(NC(C)=O)cc4)n23)c1	-6	0	-32	40*	-1	-2	22	7	9
CCOC(=O)C1Nc2ccc(Br)cc2C2C=CCC12 (centres undefined)	-14	-3	-6	3	4	2	·	·	·
O=C(CN1C2=NCCN2c2ccccc21)N1CCOCC1	-2	·	·	·	0	2	·	·	·
CN(C)CCN(C(=O)/C=C/c1cccs1)c1nc2c(F)cc(F)cc2s1	13	3	7	73*	-1	2	27	-56	7
CCOC(=O)N(C)c1c(CC)nc2c(OCc3cccc(Cl)c3)cccn12	·	2	-174	4	·	·	·	·	·
O=C1c2ccccc2-c2onc3c(N4CCN(CCO)CC4)cc(N4CCN(C(=O)c5ccco5)CC4)c1c23	18	5	136	49*	-11	1	+	-92	+
Cc1c2c(=O)n(-c3nc4ccccc4s3)nc-2cc(O)n1Cc1ccccc1	8	-7	-27	41*	·	·	6	-14	6
Cc1cc(Cl)cc(Br)c1OCCCN1C(=O)NC(C)(C)C1=O	9	-1	6	3	-1	-3	·	·	·
COCCCn1c(=N)c(C(N)=S)cc2c(=O)n3cccc(C)c3nc21	·	-5	-3	12	8	5	·	·	·
COc1ccc(OCCNC(=O)c2ccc(C)cc2)cc1	33	-1	-2	40*	-1	3	-16	3	-26
O=C(CSc1ncccn1)NCc1ccc2c(c1)OCO2	44	3	10	1	-5	1	·	·	·
O=C(CN1C(=O)CCC1=O)Nc1ccc2c3c(cccc13)CC2	6	2	22	102*	2	-2	7	-12	1
CC1(C)CC(N2CCCC2)=CC(=[N+]2CCCCCC2)C1	-83	-4	16	9	1	9	·	·	·
O=C(Nc1ccc(Oc2ccccc2)cc1)c1csc([C@@H]2C[C@H](O)[C@@H](CO)O2)n1	·	1	-4	2	·	·	·	·	·
O=C(CSc1cccc2cccnc12)N1CCCC1	10	-3	4	71*	0	2	35	-18	-16
CSc1nc(-c2ccco2)cc(-c2ccccc2)c1C#N	23	4	-22	19	0	1	·	·	·
CCN1CCc2nc(NC(=O)Cc3ccc4c(c3)OCCO4)sc2C1	-1	14	-17	11	0	2	·	·	·
Cc1ccc(C(C)C)c(OCc2nn(CC(=O)c3ccc(Cl)cc3)c3[n+]2CCCCC3)c1	49	8	-32	39*	22	2	27	-13	11
COc1ccc(Cl)cc1NC(=O)CCCNC(=O)c1ccc(Cl)cc1	28	8	3	137*	-5	2	7	-1	3
Cc1oc(C)c2c(=O)ccc3c(c12)OC(N)=C(C#N)C3c1ccccc1 (centres undefined)	2	5	-98	·	4	-2	·	·	·
COc1ccc(-c2cc(C(=O)Nc3cc(Br)ccc3O)no2)cc1	33	25	0	55*	-5	5	17	-19	-2
